This is an account of results in PubChem BioAssay (NCI).

The panel holds about 79,000 compounds, 15% with a hit somewhere; the sample as a whole holds those more often. Values without a mark were called inactive. Activity calls are given as the source filed them. Rule as the data show it: active = growth inhibition above about 70%; inactive = the rest.

Experiment [1] in a line: NCI Yeast Anticancer Drug Screen. Data for the rad50 strain (AID 155).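 Also: 0% = growth of vehicle-only cultures of the same strain.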 As to conditions: S. cerevisiae rad50 strain growth inhibition, active compounds read high. In a few lines:
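DNA repair mutant yeast, compound exposure, growth read-out; inhibition is taken relative to vehicle.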

The nature of experiment [2]: NCI Yeast Anticancer Drug Screen. Data for the mec2-1 strain (AID 157). Conditions: S. cerevisiae mec2-1 strain, active compounds read high. In outline: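 mec2-1 yeast strain, carrying an alteration in DNA damage repair or cell cycle control, was exposed to compounds; growth inhibition was measured relative to vehicle-treated controls.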
Experiment [3] is described as follows: NCI Yeast Anticancer Drug Screen. Data for the sgs1 mgt1 strain (AID 161).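 Also: 0% = growth of cultures given vehicle only.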 Conditions: S. cerevisiae sgs1 mgt1 strain, active compounds read high. In a few lines:
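Compounds are added to genetically altered yeast, and growth is compared with cultures given vehicle alone to give percent inhibition.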

A short description of experiment [4]: NCI Yeast Anticancer Drug Screen. Data for the cln2 rad14 strain (AID 165).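 Also: 0% = growth equal to vehicle treated cultures.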 As to conditions: S. cerevisiae cln2 rad14 strain, active compounds read high. In outline:
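Yeast carrying cln2 and rad14 alterations (cell cycle control and DNA damage repair) were exposed to compounds. Growth inhibition was measured against vehicle-treated controls.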

Experiment [5] in a line: NCI Yeast Anticancer Drug Screen. Data for the bub3 strain (AID 167). Conditions: S. cerevisiae bub3 mutant strain, active compounds read high. In outline: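 In this screen, a yeast mutant lacking normal mitotic checkpoint function is challenged with compound. Relative growth versus vehicle gives the inhibition value.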
Experiment [6] in a line: NCI Yeast Anticancer Drug Screen. Data for the mlh1 rad18 strain (AID 175). As to conditions: S. cerevisiae mlh1 rad18 strain growth inhibition, active compounds read high. In a few lines:
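Growth inhibition of the yeast strain was measured after compound exposure and expressed relative to vehicle-treated controls. The strain carries defined defects in DNA damage repair.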

Where [7] appears, read: at 5.0 µM (retest, dose inferred, filed as 0.5).
Setting [8] is: at 50.0 µM (retest, dose inferred, filed as 5.0).

Take `COc1ccc(/C=C/C(C)=N/NC(=S)NCC(C)C)cc1`: the growth inhibition is -9% in experiment [1] (setting [7]); 55% in experiment [1] (setting [8]); 15.8% in experiment [1] (at 50.0 µM); -12% in experiment [2] (setting [7]); 47% in experiment [2] (setting [8]); 45% in experiment [2] (at 50.0 µM). Also, the growth inhibition in experiment [3] (setting [7]) was -2%; in experiment [3] (setting [8]), 71% (active); in experiment [3] (at 50.0 µM), 75.2% (active); in experiment [4] (setting [7]) it was -17%; in experiment [4] (setting [8]), 48%; in experiment [4] (at 50.0 µM) it was 18.4%. For the same molecule, the growth inhibition in experiment [5] (setting [7]) was -6%; in experiment [5] (setting [8]) it was 57%; in experiment [5] (at 50.0 µM) it was 88.8% (active); in experiment [6] (setting [7]), 3%; in experiment [6] (setting [8]), 61%; in experiment [6] (at 50.0 µM) it was 52.5%.
Take `COC1/C=C/OC2(C)Oc3c(C)c(O)c4c5c(cc(O)c4c3C2=O)N=C(O5)/C(C)=C\C=C\C(C)C(O)C(C)C(O)C(C)C(OC(C)=O)C1C` (centres undefined): the growth inhibition is 5% in experiment [1] (setting [7]); 99% (active) in experiment [1] (setting [8]); 55.2% in experiment [1] (at 50.0 µM); -71% in experiment [2] (setting [7]); 99% (active) in experiment [2] (setting [8]); 60% in experiment [2] (at 50.0 µM). For the same molecule, the growth inhibition is -60% in experiment [3] (setting [7]); 96% (active) in experiment [3] (setting [8]); 53.6% in experiment [3] (at 50.0 µM); 28% in experiment [4] (setting [7]); 99% (active) in experiment [4] (setting [8]); 53.5% in experiment [4] (at 50.0 µM). Also, the growth inhibition in experiment [5] (setting [7]) was 3%; in experiment [5] (setting [8]), 99% (active); in experiment [5] (at 50.0 µM), 48.5%; in experiment [6] (setting [7]), 4%; in experiment [6] (setting [8]), 98% (active); in experiment [6] (at 50.0 µM) it was 60.6%.
As to `O=C(Nn1c(=O)c(=O)oc2ccccc21)C(F)(F)F`, the growth inhibition in experiment [1] (setting [7]) was 0%; in experiment [1] (setting [8]) it was 90% (active); in experiment [1] (at 50.0 µM) it was 94.7% (active); in experiment [2] (setting [7]) it was 1%; in experiment [2] (setting [8]), 87% (active); in experiment [2] (at 50.0 µM), 69.4%. Besides, the growth inhibition in experiment [3] (setting [7]) was 17%; in experiment [3] (setting [8]) it was 88% (active); in experiment [3] (at 50.0 µM) it was 81.2% (active); in experiment [4] (setting [7]) it was 3%; in experiment [4] (setting [8]) it was 93% (active); in experiment [4] (at 50.0 µM), 94.2% (active). Besides, the growth inhibition in experiment [5] (setting [7]) is 9%; in experiment [5] (setting [8]), 95% (active); in experiment [5] (at 50.0 µM), 90.9% (active); in experiment [6] (setting [7]), 26%; in experiment [6] (setting [8]), 97% (active); in experiment [6] (at 50.0 µM) it was 97.4% (active).
For the molecule `COc1ccccc1NC(=O)C1=CNC(C)=C(C(=O)Nc2ccccc2OC)C1/C=C/c1ccccc1` (centres undefined), the growth inhibition in experiment [1] (setting [7]) is 1%; in experiment [1] (setting [8]), 18%; in experiment [1] (at 50.0 µM) it was 43.5%; in experiment [2] (setting [7]), -4%; in experiment [2] (setting [8]), 1%; in experiment [2] (at 50.0 µM) it was -0.75%. The growth inhibition is 1% in experiment [3] (setting [7]); 17% in experiment [3] (setting [8]); -1.95% in experiment [3] (at 50.0 µM); -1% in experiment [4] (setting [7]); -8% in experiment [4] (setting [8]); -6.3% in experiment [4] (at 50.0 µM). For the same molecule, the growth inhibition in experiment [5] (setting [7]) was -2%; in experiment [5] (setting [8]) it was -8%; in experiment [5] (at 50.0 µM), -1.9%; in experiment [6] (setting [7]), -1%; in experiment [6] (setting [8]) it was 7%; in experiment [6] (at 50.0 µM) it was 15.3%.
On to `COc1cc([C@H]2c3c(cc(OC)c(OC)c3OC)CC3COC(=O)[C@@H]32)cc2c1OCO2` (some centres undefined), for which the growth inhibition was 4% in experiment [1] (setting [7]); 37% in experiment [1] (setting [8]); 95.5% (active) in experiment [1] (at 50.0 µM); 2% in experiment [2] (setting [7]); 25% in experiment [2] (setting [8]); 98.8% (active) in experiment [2] (at 50.0 µM). Also, the growth inhibition was 9% in experiment [3] (setting [7]); 38% in experiment [3] (setting [8]); 52.2% in experiment [3] (at 50.0 µM); 1% in experiment [4] (setting [7]); 4% in experiment [4] (setting [8]); 98.5% (active) in experiment [4] (at 50.0 µM). Further, the growth inhibition was -2% in experiment [5] (setting [7]); 53% in experiment [5] (setting [8]); 99.3% (active) in experiment [5] (at 50.0 µM); -2% in experiment [6] (setting [7]); 9% in experiment [6] (setting [8]); 97.5% (active) in experiment [6] (at 50.0 µM).
For the molecule `CCCCN(CCCC)CN1C(=O)/C(=C/c2ccc(NC(C)=O)cc2)NC1=S`, the growth inhibition was 7% in experiment [1] (setting [7]); 62% in experiment [1] (setting [8]); 78% (active) in experiment [1] (at 50.0 µM); -7% in experiment [2] (setting [7]); 64% in experiment [2] (setting [8]); 79.6% (active) in experiment [2] (at 50.0 µM). In addition, the growth inhibition in experiment [3] (setting [7]) was -1%; in experiment [3] (setting [8]), 64%; in experiment [3] (at 50.0 µM), 79.9% (active); in experiment [4] (setting [7]) it was -2%; in experiment [4] (setting [8]), 63%; in experiment [4] (at 50.0 µM) it was 79.8% (active). The growth inhibition in experiment [5] (setting [7]) was -15%; in experiment [5] (setting [8]) it was 53%; in experiment [5] (at 50.0 µM), 72.7% (active); in experiment [6] (setting [7]), -3%; in experiment [6] (setting [8]), 79% (active); in experiment [6] (at 50.0 µM), 86.2% (active).
For the molecule `O=[N+]([O-])c1c(Cl)c(Cl)c(O)c(Cl)c1Cl`, the growth inhibition in experiment [1] (setting [7]) was 55%; in experiment [1] (setting [8]), 80% (active); in experiment [1] (at 50.0 µM), 76.5% (active); in experiment [2] (setting [7]) it was 44%; in experiment [2] (setting [8]), 83% (active); in experiment [2] (at 50.0 µM) it was 78.7% (active). Besides, the growth inhibition in experiment [3] (setting [7]) is 75% (active); in experiment [3] (setting [8]) it was 87% (active); in experiment [3] (at 50.0 µM) it was 90% (active); in experiment [4] (setting [7]), 31%; in experiment [4] (setting [8]), 64%; in experiment [4] (at 50.0 µM), 30.9%. The growth inhibition in experiment [5] (setting [7]) was 55%; in experiment [5] (setting [8]), 75% (active); in experiment [5] (at 50.0 µM), 78.2% (active); in experiment [6] (setting [7]), 32%; in experiment [6] (setting [8]) it was 89% (active); in experiment [6] (at 50.0 µM), 70.8% (active).
Turning to `C=CCN1/C(=C/C=C\c2sc3ccccc3[n+]2CC=C)Sc2ccccc21`, the growth inhibition in experiment [1] (setting [7]) was 60%; in experiment [1] (setting [8]), 98% (active); in experiment [1] (at 50.0 µM), 91.7% (active); in experiment [2] (setting [7]) it was 80% (active); in experiment [2] (setting [8]), 99% (active); in experiment [2] (at 50.0 µM), 93.6% (active). The growth inhibition is 95% (active) in experiment [3] (setting [7]); 99% (active) in experiment [3] (setting [8]); 93.7% (active) in experiment [3] (at 50.0 µM); 93% (active) in experiment [4] (setting [7]); 99% (active) in experiment [4] (setting [8]); 93.5% (active) in experiment [4] (at 50.0 µM). Also, the growth inhibition in experiment [5] (setting [7]) is 98% (active); in experiment [5] (setting [8]) it was 99% (active); in experiment [5] (at 50.0 µM) it was 92.2% (active); in experiment [6] (setting [7]), 90% (active); in experiment [6] (setting [8]), 98% (active); in experiment [6] (at 50.0 µM) it was 91.8% (active).
